Source: PubChem BioAssay

assay: blood-stage malaria parasite viability loss – strain 3D7, DAPI fluorescence, 100 nL, primary screen (AID 1184);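 also: parasites grown inside human red blood cells in medium with human serum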; conditions: P. falciparum 3D7 growth, 3 d, higher = more signal

| Structure (SMILES) | z-score |
| --- | --- |
| COC(=O)[C@@]1(Cc2ccc(F)cc2)[C@H]2c3cc(C(=O)N(C)C)n(C)c3C[C@H]2CN1C(=O)c1ccccc1 | 0.386 |
| C=C(CCCC)C(=O)CC[C@H](OC(=O)c1ccccc1-c1ccccc1C(=O)O)c1ccc(OCCO)cc1 | -3.08 |
| N#Cc1ccc(NN2C(C(O)C3CC=CCC3)C=CC3C(=O)N(c4ccccc4)C(=O)C32)cc1 (stereo not given) | 0.134 |
| CCCC=C(CCC)[C@@H](NC(=O)OCC(C)C)c1ccc(C(=O)OC)cc1 | -0.102 |
| O=C(NCC(O)CO)[C@@]1(CCS(=O)(=O)c2ccccc2)N=C(c2ccc(OCCCO)cc2)O[C@H]1c1ccccc1 (stereo not given in full) | -2.02 |
| C=C(COC)C(=O)CC[C@@H](OC(=O)c1ccccc1-c1ccccc1C(=O)O)c1ccc(OCCO)cc1 | -0.61 |
| CC(C)C(CO)N1C(=O)[C@@H]2C3C(=O)OCCC/C=C\[C@H]3OC23C=CCN(Cc2ccccc2)C(=O)[C@@H]13 (stereo not given in full) | 0.359 |
| CN(C)CCCNC(=O)[C@@]1(C)c2ccccc2C(=O)N(Cc2ccc(OC(F)(F)F)cc2)[C@H]1c1ccc(CO)cc1 | -1.94 |
| CO[C@H]1O[C@H](CO)[C@@H](OC(=O)Nc2ccccc2-c2ccccc2)[C@H](OC(=O)Nc2ccccc2)[C@H]1OC(=O)Nc1ccccc1 | -2.14 |
| COC(=O)C(CC#Cc1ccc2c(c1)[C@]1(C(=O)N2)[C@H](C(=O)NC[C@H](O)c2ccccc2)[C@H]2C(=O)O[C@H](c3ccccc3)[C@H](c3ccccc3)N2[C@@H]1c1ccccc1OCCO)C(=O)OC | -2.33 |
| CN(C)CCCCNC(=O)[C@H]1C[C@H]2C(=O)NCC(=O)N2[C@H]1c1ccc(O)cc1 | 0.185 |
| CC(C)=CCCC(C)=CC(O)C1C=CC2C(=O)NC(=O)C2N1Nc1ccc(Cl)cc1Cl (stereo not given) | 0.812 |
| COc1cc(OC)c(C(O)C2C=CC3C(=O)N(c4ccccc4)C(=O)C3N2Nc2ccc(C(C)C)cc2)cc1Br (stereo not given) | -0.0986 |
| CCN(CC)c1ccc(N2CC=CC34O[C@@H]5C=CCCOC(=O)C5[C@H]3C(=O)N(C(C)CO)[C@@H]4C2=O)cc1 (stereo not given in full) | 0.479 |
| CCOC(=O)C1=CCC(c2cc3ccccc3[nH]2)N(CCN2CC(C(=O)OCC)=CCC2c2cc3ccccc3[nH]2)C1 (stereo not given) | -1.51 |
| COc1ccc([Si](C)(C)[C@H]2[C@H](CC(=O)N3Cc4ccccc4C[C@H]3CO)O[C@@]3(C(=O)N(C)c4c(Br)cc(C)cc43)[C@@H]2C)cc1 | -2.61 |
| CN1C(=O)[C@@H]2[C@@H](CC(COc3ccccc3)=C3[C@@H](CCc4ccccc4)OB(O)C[C@@H]32)C1=O | 1.52 |
| CN1C(=O)C2C(C1=O)C1C=C(CCCO)C2C(C2CC2)N1Cc1cccc(OC(F)(F)F)c1 (stereo not given) | -1.06 |

| Structure (SMILES) | z-score |
| --- | --- |
| COc1ccc(C(=O)Nc2cccc(CN3C(=O)[C@]4(O[C@H](CC(=O)N5Cc6ccccc6C[C@H]5CO)[C@@H]([Si](C)(C)c5ccc(OC)cc5)[C@@H]4C)c4ccccc43)c2)cc1 | -2.94 |
| CN(C)C(=O)[C@@]1(Cc2ccccc2CN=[N+]=[N-])COC(c2ccc(OCCCO)cc2)=N1 | -2.08 |
| COc1ccc(C(=O)Nc2cccc(CN3C(=O)[C@@]4(O[C@@H](CC(=O)N5CCC[C@H]5CO)[C@H]([Si](C)(C)c5ccc(OC)cc5)[C@H]4C)c4ccccc43)c2)cc1 | -2.16 |
| O=C(NCCN1CCOCC1)[C@@H]1c2ccccc2C(=O)N(Cc2ccccc2C(F)(F)F)[C@H]1c1ccc(CO)cc1 | -1.16 |
| C=CC1c2cc(O)c(OC)cc2CCN1C (stereo not given) | 0.166 |
| COC(=O)[C@@]1(Cc2ccc(OC)cc2)[C@H]2c3cc(C(=O)N4CCCC4)n(Cc4ccc(Cl)c(C(F)(F)F)c4)c3C[C@H]2CN1C(=O)c1ccccc1 | -1.37 |
| COc1ccc(C(=O)Nc2ccc3c(c2)[C@@]2(O[C@H](CCO)[C@@H]([Si](C)(C)c4ccc(OC)cc4)[C@@H]2C)C(=O)N3Cc2ccccc2)cc1 | -2.89 |
| Cc1ccc(S[C@]2(C(=O)NCc3ccccc3)CC(=O)N(Cc3ccccc3C(F)(F)F)[C@@H]2c2ccc(CO)cc2)cc1 | 0.78 |
| CC1CC/C=C\[C@H]2OC34C=CCN(c5ccc6ccccc6c5)C(=O)[C@H]3N(C(C)CO)C(=O)[C@@H]4C2C(=O)O1 (stereo not given in full) | -0.338 |
| Cc1ccc(N2C(=O)c3ccccc3[C@](C)(C(=O)NCCCN(C)C)[C@@H]2c2ccc(CO)cc2)nc1 | 0.165 |
| CCCC[C@H]1OB(O)C[C@H]2C1=C(COc1ccccc1)C[C@H]1C(=O)C=CC(=O)[C@H]12 | -0.948 |
| CC(C)C(=C=CC[C@H](O)c1ccccc1OCCO)C[C@H](O)COCc1ccccc1 | -1.78 |
| COC(=O)[C@@]1(Cc2ccc(OC)cc2)[C@H]2c3cc(C(=O)N4CCCC4)n(Cc4ccc(C(F)(F)F)nc4)c3C[C@H]2CN1C(=O)c1ccccc1 | -1.5 |
| Cc1ccc(F)cc1S(=O)(=O)N[C@H]1CCN(Cc2ccc(OC(C)C)cc2)C1 | 0.646 |
| CC(C)C(=C=CC[C@H](O)c1ccccc1OCCO)C[C@H](O)c1cc(Cl)cc(Cl)c1O | -1 |
| C=C1C(=O)C=C2CN(C(=O)c3ccccc3)[C@@](Cc3ccc(OC)cc3)(C(=O)OC)[C@@H]12 | -1.17 |
| COc1ccc(C(=O)Nc2ccc(CN3C(=O)[C@@]4(O[C@@H](CCn5cc(CCO)nn5)[C@H]([Si](C)(C)c5ccc(OC)cc5)[C@H]4C)c4ccccc43)cc2)cc1 | -2.71 |
